Bioassay records (PubChem BioAssay)
The list is not random: actives were taken first. Their share in the collection is about 7.8%.
NOMO-1 viab = NOMO-1 AML cell viability reduction, primary screen, STK33 inhibitor project, CellTiter-Glo luminescence; NOMO-1 AML viability, 72 h; inhibition, % (no concentration beside the values); 37,000 tested, 7.5% active; in the data active = inhibition above about 80%; inconclusive = no clear call, values can overlap the other calls
MITF inhib = inhibitors of MITF, primary screen, MITF inhibitor project, cell-based, luminescence | TRPM1 promoter luciferase, 24 h | inhibition, % (test concentration not listed) | 37,000 tested, 0.28% active | AID 2240, 2010; in the data active = inhibition above about 85%; inconclusive = no clear call, values can overlap the other calls; inactive = below about 68%;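 note: human melanocyte line stably carrying TRPM1 promoter luciferase reporter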
Shh pathway inh = Hedgehog pathway signaling inhibitors, primary screen, luminescence, Shh-LIGHT2 cells, Gli-luciferase. inhibition, % (test concentration not listed). Shh-LIGHT2 Gli-luciferase reporter, 30 h. 22,000 tested, 2.1% active;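 active = mean inhibition across valid replicates above about 65%, limit read from the data; inconclusive = mean under the limit, yet half or more replicates past it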;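 note: pathway switched on by Shh-conditioned medium diluted 1 in 25 in low serum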
Each line names hits and unclear results; the compound was inactive in the other large screens.

C[C@H](CO)N1C[C@H](C)[C@H](CN(C)Cc2ccc(-c3ccccc3)cc2)Oc2ccc(NC(=O)Nc3ccc(C(F)(F)F)cc3)cc2CC1=O	NOMO-1 viab 126
C[C@@H]1CN([C@@H](C)CO)C(=O)c2cccc(NC(=O)Nc3ccc(C(F)(F)F)cc3)c2O[C@H]1CN(C)Cc1ccc(Oc2ccccc2)cc1	NOMO-1 viab inconclusive
CC1(C)CC(NC(=O)N2c3ccccc3CCc3ccccc32)CC(C)(C)N1	none
C[C@H](CO)N1C[C@H](C)[C@H](CN(C)Cc2ccc(C(F)(F)F)cc2)Oc2ccc(NS(=O)(=O)c3ccc(F)cc3)cc2CC1=O	NOMO-1 viab 103 (no result: Shh pathway inh)
C[C@@H]1CN([C@@H](C)CO)C(=O)c2cc(NC(=O)Nc3ccc4c(c3)OCO4)ccc2O[C@H]1CN(C)Cc1ccccc1	none
CCC(C)C(O)(CC(=O)OCc1ccc(O[C@@H]2O[C@H](CO)[C@@H](O)[C@H](O)[C@H]2O)cc1)C(=O)OCc1ccc(O[C@@H]2O[C@H](CO)[C@@H](O)[C@H](O)[C@H]2O)cc1 (stereo partly specified)	none
C[C@H]1CN([C@@H](C)CO)C(=O)c2cccc(NC(=O)Nc3ccc(F)cc3)c2O[C@@H]1CN(C)Cc1ccc(-c2ccccc2)cc1	none
COc1ccc(CN(C)C[C@@H]2Oc3c(NC(=O)Nc4ccc(C(F)(F)F)cc4)cccc3C(=O)N([C@H](C)CO)C[C@@H]2C)cc1	NOMO-1 viab 90
C[C@H](CO)N1C[C@H](C)[C@H](CN(C)Cc2ccc(C(=O)Nc3ccccc3N)cc2)Oc2ccc(NC(=O)Nc3ccc(F)cc3)cc2CC1=O	NOMO-1 viab 127 (no result: Shh pathway inh)
CCOC(=O)c1c(NC(=O)CN2CCOCC2)sc(C(C)=O)c1C	none (no result: Shh pathway inh)
Cc1noc(C)c1S(=O)(=O)Nc1ccc2c(c1)C(=O)N([C@@H](C)CO)C[C@H](C)[C@@H](CN(C)Cc1ccc(Oc3ccccc3)cc1)O2	none
Cc1c(Cl)cccc1NC(=O)CSc1nccc(=O)[nH]1	none (no result: Shh pathway inh)
C=CC(C)(O)C(O)CC1C(=C)CCC2C(C)(C(=O)O)CCCC12C (stereo unspecified)	none
CCC(Oc1cccc(NC(=O)c2cccc(OC)c2)c1)C(=O)c1ccccc1 (stereo unspecified)	none (no result: Shh pathway inh)
COc1cc(NC(=O)C(C)Oc2ccc(Cl)cc2Cl)c(OC)cc1Cl (stereo unspecified)	none (no result: Shh pathway inh)
NC(=NC(=O)c1ccc(Cl)cc1)c1ccc(C(F)(F)F)cn1	none
C[C@H]1CN([C@@H](C)CO)C(=O)Cc2cc(NC(=O)Nc3ccc(C(F)(F)F)cc3)ccc2O[C@H]1CN(C)CC1CCCCC1	NOMO-1 viab 130, Shh pathway inh inconclusive
COC(=O)c1ccccc1NC(=O)c1ccc(NC(=O)C(C)Oc2ccccc2)cc1 (stereo unspecified)	none (no result: Shh pathway inh)
Cc1c(C(=O)Nc2ccccc2C(=O)NCc2ccco2)cccc1[N+](=O)[O-]	none (no result: Shh pathway inh)
COc1cccc2c1C(=O)c1c(O)c3c(c(O)c1C2=O)C[C@@](O)(C(=O)CO)C[C@@H]3OC1CC(N)C(O)C(C)O1 (stereo partly specified)	NOMO-1 viab 98, Shh pathway inh 83
Cc1ccc(OCC(=O)Nc2cccc(-c3nc4cc(Cl)ccc4o3)c2C)c(C)c1	none (no result: Shh pathway inh)
Cc1ccc(S(=O)(=O)Nc2cccc3c2O[C@H](CN(C)C(=O)Nc2ccc(C(F)(F)F)cc2)[C@H](C)CN([C@H](C)CO)C3=O)cc1	NOMO-1 viab 90
CC(Sc1nc2ccccc2c(=O)[nH]1)C(=O)Nc1cccc(Cl)c1 (stereo unspecified)	none (no result: Shh pathway inh)
COc1ccc(NC(=O)Nc2ccc3c(c2)CC(=O)N([C@H](C)CO)C[C@@H](C)[C@H](CN(C)Cc2ccc(Cl)c(Cl)c2)O3)cc1	NOMO-1 viab 85
C[C@@H]1CN([C@H](C)CO)C(=O)c2cc(NC(=O)Cc3cn(C)c4ccccc34)ccc2O[C@H]1CN(C)Cc1ccccc1	none (no result: Shh pathway inh)
COc1ccccc1C(=O)NCCCn1cc(Br)c(C)n1	none (no result: Shh pathway inh)
COc1ccc(NC(=O)Nc2cccc3c2O[C@H](CN(C)Cc2ccc(C(F)(F)F)cc2)[C@H](C)CN([C@@H](C)CO)C3=O)cc1	none
C[C@@H]1CN([C@H](C)CO)C(=O)c2cc(NC(=O)Nc3cccc4ccccc34)ccc2O[C@@H]1CN(C)Cc1ccc(Cl)c(Cl)c1	NOMO-1 viab 101
COc1cc(N)c(Cl)cc1C(=O)N[C@H]1CCN(CCCOc2ccc(F)cc2)C[C@H]1OC	none
Cc1noc(C)c1NC(=O)Nc1ccc2c(c1)C(=O)N([C@@H](C)CO)C[C@H](C)[C@@H](CN(C)Cc1ccc(C(=O)Nc3ccccc3N)cc1)O2	none (no result: Shh pathway inh)
C/C=C/C(O)C(C)CC(C)C(OC(=O)CCC(=O)O)C(C)/C=C/C=C/C=C(\C)C(=O)O (stereo unspecified)	NOMO-1 viab inconclusive
C[C@@H]1CN([C@@H](C)CO)C(=O)c2cccc(NC(=O)Nc3ccc(C(F)(F)F)cc3)c2O[C@@H]1CN(C)S(=O)(=O)c1ccc(Cl)cc1	NOMO-1 viab 122, MITF inhib 87, Shh pathway inh inconclusive
O=C(CSc1n[nH]c(-c2ccccc2)n1)Nc1ccc(F)cc1	none (no result: Shh pathway inh)
C[C@H](CO)N1C[C@H](C)[C@H](CN(C)Cc2ccc(C(F)(F)F)cc2)Oc2ccc(NC(=O)Nc3ccc(F)cc3)cc2CC1=O	NOMO-1 viab 113.2
C[C@H](CO)N1C[C@H](C)[C@H](CN(C)Cc2ccc(Cl)c(Cl)c2)Oc2ccc(NS(=O)(=O)c3ccc(F)cc3)cc2C1=O	none
COc1ccccc1CC(=O)Nc1ccc(-c2noc(-c3cc(OC)c(OC)c(OC)c3)n2)cc1	none (no result: Shh pathway inh)
C[C@@H]1CN([C@@H](C)CO)C(=O)Cc2cc(NC(=O)Nc3ccc4c(c3)OCO4)ccc2O[C@@H]1CN(C)Cc1ccc(C(=O)Nc2ccccc2N)cc1	NOMO-1 viab 101 (no result: Shh pathway inh)
COc1ccc(-n2c(SCc3nc4ccccc4s3)nnc2-c2cccnc2)cc1	none (no result: Shh pathway inh)
C[C@H](CO)N1C[C@H](C)[C@@H](CN(C)C(=O)Nc2ccc(C(F)(F)F)cc2)Oc2c(NC(=O)c3ccc(-c4nccs4)cc3)cccc2C1=O	none
O=C(Nc1ccccc1[N+](=O)[O-])c1cccc(S(=O)(=O)Nc2ccc(I)cc2)c1	none (no result: Shh pathway inh)
C[C@H](CO)N1C[C@H](C)[C@@H](CN(C)Cc2ccc3c(c2)OCO3)Oc2ccc(NC(=O)Nc3cccc4ccccc34)cc2C1=O	none
COc1ccc(S(=O)(=O)N(C)C[C@@H]2Oc3c(NC(=O)Nc4ccc(C(F)(F)F)cc4)cccc3C(=O)N([C@@H](C)CO)C[C@H]2C)cc1	none
COC(=O)c1c(NC(=O)Cn2cc([N+](=O)[O-])cn2)sc2c1CCCC2	none (no result: Shh pathway inh)
Cc1cc(=O)[nH]c(Nc2nc(C)c3cccc(C)c3n2)n1	NOMO-1 viab 130.2 (no result: Shh pathway inh)
C[C@H]1CN([C@@H](C)CO)C(=O)c2cc(NS(=O)(=O)c3ccc(F)cc3)ccc2O[C@H]1CN(C)Cc1ccc2c(c1)OCO2	NOMO-1 viab 93
C[C@H]1CN([C@@H](C)CO)C(=O)c2cc(NC(=O)Nc3ccc(C(F)(F)F)cc3)ccc2O[C@H]1CN(C)Cc1ccncc1	NOMO-1 viab 102
C[C@@H]1CN([C@@H](C)CO)C(=O)c2cccc(NC(=O)Nc3cccc4ccccc34)c2O[C@H]1CN(C)C(=O)Nc1ccccc1	none
Cc1cc(C)c2c(N)c(C(=O)c3cccs3)sc2n1	none
N#Cc1c(C(F)(F)F)cc(-c2cccs2)nc1SCC(O)COc1ccc(Cl)cc1 (stereo unspecified)	none (no result: Shh pathway inh)
C[C@@H]1CN([C@@H](C)CO)C(=O)c2cccc(NC(=O)Nc3ccc(C(F)(F)F)cc3)c2O[C@H]1CN(C)Cc1ccc(C(=O)Nc2ccccc2N)cc1	NOMO-1 viab 128 (no result: Shh pathway inh)
Cc1ccc(S(=O)(=O)Nc2ccc3c(c2)C(=O)N([C@H](C)CO)C[C@@H](C)[C@@H](CN(C)Cc2ccc(-c4ccccc4)cc2)O3)cc1	NOMO-1 viab 122 (no result: Shh pathway inh)
Cc1ccc(S(=O)(=O)c2c(C)nn(C(C)(C)C)c2OC(=O)c2ccccc2Br)cc1	NOMO-1 viab 105.1 (no result: Shh pathway inh)
Cc1nc2c(cnn2-c2ccccc2)c(=O)n1NC(=O)Nc1ccc(Cl)c(Cl)c1	Shh pathway inh inconclusive
C[C@@H]1CCCCO[C@@H](CN(C)C(=O)Nc2ccc(C(F)(F)F)cc2)[C@@H](C)CN([C@H](C)CO)C(=O)c2cc(NS(=O)(=O)c3ccccc3)ccc2O1	Shh pathway inh inconclusive
O=C(COc1ccc(Br)cc1)Nc1cccc(-c2nc3ccccc3o2)c1	none (no result: Shh pathway inh)
CC(C)(C)c1cn2c3ccccc3nc2n1CCCN1CCCCC1	none (no result: Shh pathway inh)
COc1ccc(C(=O)CC(C#Cc2ccccc2)CC(=O)c2ccc(OC)cc2)cc1	none
COc1ccc(NC(=O)Nc2ccc3c(c2)C(=O)N([C@H](C)CO)C[C@H](C)[C@@H](CN(C)Cc2ccc(-c4ccccc4)cc2)O3)cc1	NOMO-1 viab inconclusive
C[C@H](CO)N1C[C@H](C)[C@H](CN(C)S(=O)(=O)c2cn(C)cn2)Oc2ccc(NC(=O)Nc3ccc(C(F)(F)F)cc3)cc2CC1=O	NOMO-1 viab 125
CC(C(=O)Nc1ccc(Oc2ccccc2)cc1)N(c1ccc(Cl)cc1)S(C)(=O)=O (stereo unspecified)	none (no result: Shh pathway inh)
C/C=C/C/C=C/CCC(=O)[C@H]1O[C@H]1C(N)=O	NOMO-1 viab 114, MITF inhib 101, Shh pathway inh 78
